Experimental data taken from PubChem BioAssay AID1159580 (chemical genetic matrix, 2015).
About 2,000 (36%) of roughly 5,500 compounds were called active. Roughly 18% stayed inconclusive and do not appear here. Rule as the data show it: active = normalized growth mostly below about 0.91 (no sharp cut-off); inconclusive = no clear call, values can overlap the other calls; inactive = mostly above about 0.92. This is one part of the list.

Test: chemical genetic growth profiling, strain panel (AID 1159580);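 also: tested at 20 µM; growth read once vehicle control cultures reached saturation at 30 °C; 1 = growth at the plate median or of vehicle wells; lower values mean less growth of the strain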
Settings: growth OD

Measured: normalized growth

COc1c(OC)c2occc2c2oc(=O)ccc12
inactive: S. cerevisiae deletion strains, locus YJR066W, strain TOR1, hits give low values 0.929 | S. cerevisiae deletion strains, locus YKL009W, strain mrt4, hits give low values 0.957 | S. cerevisiae deletion strains, locus YKL068W, hits give low values 0.978 | S. cerevisiae deletion strains, locus YKL085W, strain MDH1 (second series), hits give low values 0.97 | S. cerevisiae deletion strains, locus YKL085W, strain MDH1, hits give low values 0.97 | S. cerevisiae deletion strains, locus YKL160W, strain elf1, hits give low values 0.942 | S. cerevisiae deletion strains, locus YKL190W, strain CNB1, hits give low values 0.965 | S. cerevisiae deletion strains, locus YKR026C, strain gcn3, hits give low values 0.967 | S. cerevisiae deletion strains, locus YKR091W, strain srl3, hits give low values 0.985 | S. cerevisiae deletion strains, locus YLL001W, strain dnm1, hits give low values 0.993 | S. cerevisiae deletion strains, locus YLL026W, hits give low values 0.991 | S. cerevisiae deletion strains, locus YLL041C, strain sdh2, hits give low values 0.975 | S. cerevisiae deletion strains, locus YLR027C, strain aat2, hits give low values 0.964 | S. cerevisiae deletion strains, locus YLR039C, strain RIC1, hits give low values 0.68 | S. cerevisiae deletion strains, locus YLR058C, strain SHM2, hits give low values 0.96 | S. cerevisiae deletion strains, locus YLR102C, strain apc9, hits give low values 0.983 | S. cerevisiae deletion strains, locus YLR113W, strain HOG1, hits give low values 0.958 | S. cerevisiae deletion strains, locus YLR221C, strain rsa3, hits give low values 0.952 | S. cerevisiae deletion strains, locus YLR258W, strain gsy2, hits give low values 0.988 | S. cerevisiae deletion strains, locus YLR262C, strain YPT6 (second series), hits give low values 0.939 | S. cerevisiae deletion strains, locus YLR262C, strain YPT6, hits give low values 0.79 | S. cerevisiae deletion strains, locus YLR268W, strain sec22, hits give low values 0.927 | S. cerevisiae deletion strains, locus YLR320W, strain mms22, hits give low values 0.895 | S. cerevisiae deletion strains, locus YLR330W, strain CHS5, hits give low values 0.939 | S. cerevisiae deletion strains, locus YLR342W, strain FKS1 (second series), hits give low values 0.95 | S. cerevisiae deletion strains, locus YLR342W, strain FKS1, hits give low values 0.992 | S. cerevisiae deletion strains, locus YLR357W, strain rsc2, hits give low values 1.01 | S. cerevisiae deletion strains, locus YLR370C, strain arc18, hits give low values 0.982 | S. cerevisiae deletion strains, locus YLR384C, strain iki3, hits give low values 0.991 | S. cerevisiae deletion strains, locus YML016C, strain PPZ1, hits give low values 0.936 | S. cerevisiae deletion strains, locus YML032C, strain rad52, hits give low values 0.915 | S. cerevisiae deletion strains, locus YML120C, strain ndi1, hits give low values 0.948 | S. cerevisiae deletion strains, locus YML124C, strain tub3, hits give low values 0.968 | S. cerevisiae deletion strains, locus YMR058W, strain fet3, hits give low values 0.971 | S. cerevisiae deletion strains, locus YMR078C, strain ctf18, hits give low values 0.955 | S. cerevisiae deletion strains, locus YMR125W, strain sto1, hits give low values 1.01 | S. cerevisiae deletion strains, locus YMR129W, hits give low values 0.986 | S. cerevisiae deletion strains, locus YMR205C, strain PFK2, hits give low values 0.987 | S. cerevisiae deletion strains, locus YMR223W, strain ubp8, hits give low values 0.933 | S. cerevisiae deletion strains, locus YMR231W, strain pep5, hits give low values 0.987 | S. cerevisiae deletion strains, locus YMR263W, strain SAP30, hits give low values 0.916 | S. cerevisiae deletion strains, locus YMR307W, strain GAS1, hits give low values 0.816 | S. cerevisiae deletion strains, locus YNL067W, strain RPL9B, hits give low values 0.941 | S. cerevisiae deletion strains, locus YNL071W, strain lat1, hits give low values 0.929 | S. cerevisiae deletion strains, locus YNL183C, strain NPR1, hits give low values 0.921 | S. cerevisiae deletion strains, locus YNL209W, strain ssb2, hits give low values 0.976 | S. cerevisiae deletion strains, locus YNL233W, strain BNI4, hits give low values 0.872 | S. cerevisiae deletion strains, locus YNL248C, strain rpa49, hits give low values 0.906 | S. cerevisiae deletion strains, locus YNL250W, strain rad50, hits give low values 0.989 | S. cerevisiae deletion strains, locus YNL271C, strain bni1, hits give low values 0.965 | S. cerevisiae deletion strains, locus YNL298W, strain CLA4, hits give low values 0.95 | S. cerevisiae deletion strains, locus YNL322C, strain KRE1 (second series), hits give low values 0.986 | S. cerevisiae deletion strains, locus YNL322C, strain KRE1, hits give low values 0.973 | S. cerevisiae deletion strains, locus YNR049C, strain mso1, hits give low values 0.985 | S. cerevisiae deletion strains, locus YNR052C, strain pop2, hits give low values 0.948 | S. cerevisiae deletion strains, locus YOL012C, strain htz1 0.5 | S. cerevisiae deletion strains, locus YOL147C, strain pex11, hits give low values 0.958 | S. cerevisiae deletion strains, locus YOR001W, strain rrp6, hits give low values 0.936 | S. cerevisiae deletion strains, locus YOR061W, strain CKA2, hits give low values 0.962 | S. cerevisiae deletion strains, locus YOR069W, strain VPS5, hits give low values 0.968 | S. cerevisiae deletion strains, locus YOR070C, strain gyp1, hits give low values 0.977 | S. cerevisiae deletion strains, locus YOR080W, strain dia2, hits give low values 0.98 | S. cerevisiae deletion strains, locus YOR083W, strain WHI5, hits give low values 0.908 | S. cerevisiae deletion strains, locus YOR106W, strain vam3, hits give low values 0.946 | S. cerevisiae deletion strains, locus YOR136W, strain idh2, hits give low values 0.995 | S. cerevisiae deletion strains, locus YOR144C, strain elg1, hits give low values 0.954 | S. cerevisiae deletion strains, locus YOR231W, strain MKK1, hits give low values 0.956 | S. cerevisiae deletion strains, locus YOR265W, strain rbl2, hits give low values 0.985 | S. cerevisiae deletion strains, locus YOR270C, strain vph1, hits give low values 0.857 | S. cerevisiae deletion strains, locus YOR290C, strain snf2, hits give low values 0.944 | S. cerevisiae deletion strains, locus YOR316C, strain cot1, hits give low values 0.985 | S. cerevisiae deletion strains, locus YPL051W, strain arl3, hits give low values 0.933 | S. cerevisiae deletion strains, locus YPL055C, strain LGE1, hits give low values 0.87 | S. cerevisiae deletion strains, locus YPL078C, strain atp4, hits give low values 0.932 | S. cerevisiae deletion strains, locus YPL106C, strain sse1, hits give low values 0.94 | S. cerevisiae deletion strains, locus YPL240C, strain hsp82, hits give low values 0.958 | S. cerevisiae deletion strains, locus YPL241C, strain CIN2, hits give low values 0.941 | S. cerevisiae deletion strains, locus YPL256C, strain CLN2, hits give low values 0.973 | S. cerevisiae deletion strains, locus YPR119W, strain clb2, hits give low values 0.98 | S. cerevisiae deletion strains, locus YPR141C, strain kar3, hits give low values 0.985 | S. cerevisiae deletion strains, locus YPR163C, strain tif3, hits give low values 0.917 | S. cerevisiae deletion strains, locus YPR167C, strain met16, hits give low values 0.96 | S. cerevisiae deletion strains, strain wtn01, hits give low values 0.957 | S. cerevisiae strains, strain wild type, hits give low values 0.967
active: S. cerevisiae deletion strains, locus YKR001C, strain vps1, hits give low values 0.644 | S. cerevisiae deletion strains, locus YLR371W, strain rom2, hits give low values 0.816 | S. cerevisiae deletion strains, locus YLR418C, strain cdc73, hits give low values 0.754 | S. cerevisiae deletion strains, locus YNL307C, strain MCK1, hits give low values 0.859 | S. cerevisiae deletion strains, locus YOR184W, strain ser1, hits give low values 0.859
